Reference: the supplement of paper PMC6135742
Where a name gives a salt, the structure may show the parent alone. ± gives the standard deviation of the averaged measurements. Whole data set: some 2,600 compounds, median “MBP+ mature oligodendrocyte number relative to DMSO vehicle control” near -0.34, cut for the highest 2% near 13. The sample as a whole holds a higher share of the highest values than the screen did.

system: jimpy (Plp1 jimpy) mouse iPSC-derived oligodendrocyte progenitor cells; assay: MBP+ mature oligodendrocyte number relative to DMSO vehicle control (SDs above negative control mean); higher = more surviving jimpy oligodendrocytes (rescue); conditions: 10 µM; 3 days
Procedure: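 Primary phenotypic screen of >3,000 bioactive compounds (Selleck L1700 and Sigma LO1280 libraries) at a single dose of 10 µM. Compounds were added to jimpy (Plp1 mutant) mouse iPSC-derived OPCs at the start of thyroid hormone-induced oligodendrocyte differentiation, one well per compound in 384-well plates. After 3 days cells were stained for MBP, Sox10 and DAPI and imaged with an Operetta system. MBP+ oligodendrocyte number and total cell number were expressed as the number of SDs above the mean of the DMSO negative control on the same plate (n=16 control wells per plate). Hits were defined as >=4 SD for oligodendrocytes and >=2 SD for total cells.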

Row | Compound | MBP+ mature oligodendrocyte number
1 | O=C(/C=C/c1ccccc1)NC(NC(=S)Nc1cccc2cccnc12)C(Cl)(Cl)Cl (stereo unspecified) [Salubrinal] | 19
2 | O=C(Nc1cccc2cccnc12)c1ccc(N2C(=O)[C@@H]3[C@H](C2=O)[C@@H]2C=C[C@H]3C2)cc1 [IWR-1-endo] | -3.56
3 | O=C(C=Cc1ccccc1)NC(NC(=S)Nc1ccc(Cl)cc1)C(Cl)(Cl)Cl (stereo unspecified) | -0.386
4 | N=C(N)Nc1ccc(C(=O)Oc2ccc3cc(C(=N)N)ccc3c2)cc1 [Nafamostat Mesylate] | -3.03
5 | NC1CONC1=O (racemic) [DL-Cycloserine] | 0.353
6 | O=C(Nc1ccccc1Br)N[C@@H]1CCN(c2ccc(C(F)(F)F)cn2)C1 | 1.22
7 | O=C(Nc1cccnc1)N1CCC(Cc2cccc(Oc3ccc(C(F)(F)F)cn3)c2)CC1 | 19.5
8 | O=C(Nc1cccnc1)N1CCC(Cc2cccc(Oc3ccc(C(F)(F)F)cn3)c2)CC1 [PF 3845 hydrate] | 10.1
9 | Cn1ccc2cc3c(cc21)CCN3C(=O)Nc1cccnc1 | 0.574
10 | Nc1nccc(Oc2ccc(NC(=O)c3c[nH]cc(-c4ccc(F)cc4)c3=O)cc2F)c1Cl | 7.17
11 | C[C@@H](O[C@H]1OCCN(Cc2nn(P(=O)(O)O)c(=O)[nH]2)[C@H]1c1ccc(F)cc1)c1cc(C(F)(F)F)cc(C(F)(F)F)c1 [Fosaprepitant dimeglumine salt] | -2.44
12 | CN1CC(=O)N=C1NC(=O)Nc1cccc(Cl)c1 [Fenobam] | -0.794
13 | Nc1nc2c(c(=O)[nH]1)C[C@@H](CCc1ccc(C(=O)N[C@@H](CCC(=O)O)C(=O)O)cc1)CN2 [Lometrexol hydrate] | 0.225
14 | CCn1cc(-c2ccnc3[nH]c(-c4cccc(CN(C)C)c4)cc23)c(-c2ccc(NC(=O)N(C)C)cc2)n1 | -5.93
15 | CN(C)C(=O)c1ccc(S(=O)(=O)c2ccc(NC(=O)[C@@](C)(O)C(F)(F)F)c(Cl)c2)cc1 | 19.5
16 | C[C@H](Oc1cc(-c2cnn(C3CCNCC3)c2)cnc1N)c1c(Cl)ccc(F)c1Cl [(S)-crizotinib] | -4.58
17 | Cc1ccc(Nc2c(F)cccc2Cl)c(CC(=O)O)c1 [Lumiracoxib] | 0.263
18 | Clc1ccccc1CN1CCc2sccc2C1 [Ticlopidine HCl] | 18.4
19 | COC(=O)[C@H](c1ccccc1Cl)N1CCc2sccc2C1 [Clopidogrel] | 1.42
20 | CN1CCC(=C2c3ccccc3CCc3sccc32)CC1 [Pizotifen Malate] | -6.09
21 | COC(=O)C1=C(C)NC(C)=C(C(=O)OC)C1c1cccc(NC(=O)NCCCN2CCC(c3cccc(OC)c3)CC2)c1 | < -3.85
22 | CCc1nc(N)nc(N)c1-c1ccc(Cl)cc1 [Pyrimethamine] | 49
23 | C[n+]1cccc(C(N)=O)c1 [1-Methylnicotinamide chloride] | -0.176
24 | N#CC[C@H](C1CCCC1)n1cc(-c2ncnc3[nH]ccc23)cn1 | 2.47
25 | c1ccc(-c2[nH]ncc2-c2ccnc3ccccc23)nc1 | -2.12
26 | CCCC(C(=O)OCCN(CC)CC)(c1ccccc1)c1ccccc1 [SKF-525A hydrochloride] | -3.42

Row | Compound | MBP+ mature oligodendrocyte number
27 | CCN(CC)CC#CCOC(=O)C(O)(c1ccccc1)C1CCCCC1 (stereo unspecified) [Oxybutynin Chloride] | 13.5
28 | CCN(CC)CC#CCOC(=O)C(O)(c1ccccc1)C1CCCCC1 (stereo unspecified) [Oxybutynin chloride] | 29.7
29 | CCN(CC)CCOC(=O)C(c1ccccc1)c1ccccc1 [Adiphenine HCl] | 0.0731
30 | Cc1cc2nc(NCCCO)n(CC(=O)c3cc(C(C)(C)C)c(O)c(C(C)(C)C)c3)c2cc1C | -4
31 | CC[C@H](NC(=O)[C@H](C)NC)C(=O)N1C[C@@H](O)C[C@H]1Cc1c(-c2[nH]c3cc(F)ccc3c2C[C@@H]2C[C@H](O)CN2C(=O)[C@H](CC)NC(=O)[C@H](C)NC)[nH]c2cc(F)ccc12 [Birinapant] | -5.76
32 | NCCCCCNCC12CC3CC(CC(C3)C1)C2 [IEM 1754 dihydrobroMide] | -4.82
33 | O=C1NCN(c2ccccc2)C12CCN(CCCC(c1ccc(F)cc1)c1ccc(F)cc1)CC2 [Fluspirilene] | -4.41
34 | O=C1NCC2(CCN(CCc3ccccc3)CC2)O1 [Fenspiride hydrochloride] | 10.5
35 | O=C1NCC2(CCN(CCc3ccccc3)CC2)O1 [Fenspiride HCl] | 21.6
36 | O=C(O)P(=O)(O)O [Foscarnet Sodium] | -1.56
37 | CC(=O)OC[C@H]1O[C@@H]([S-])[C@H](OC(C)=O)[C@@H](OC(C)=O)[C@@H]1OC(C)=O.CCP(CC)CC.[Au+] [Auranofin] | < -3.85
38 | CC1(C)O[C@@H]2C[C@H]3[C@@H]4CCC5=CC(=O)C=C[C@]5(C)[C@H]4[C@@H](O)C[C@]3(C)[C@]2(C(=O)CO)O1 [Desonide] | 9.44
39 | CCCC1O[C@@H]2C[C@H]3[C@@H]4CCC5=CC(=O)C=C[C@]5(C)[C@H]4[C@@H](O)C[C@]3(C)[C@]2(C(=O)CO)O1 (stereo partly specified) [Budesonide] | 13.4 ± 10
40 | C[C@]12C=CC(=O)C=C1CC[C@@H]1[C@@H]2[C@@H](O)C[C@@]2(C)[C@H]1CC[C@]2(O)C(=O)CO [Prednisolone] | 7.54
41 | Nc1ccccc1NC(=O)c1ccc(CNc2nccc(-c3cccnc3)n2)cc1 [Mocetinostat (MGCD0103)] | < -6.7
42 | CC(O)C(O)[C@H]1CNc2nc(N)[nH]c(=O)c2N1 (stereo partly drawn) [(6R)-5,6,7,8-Tetrahydro-L-biopterin hydrochloride] | -1.5
43 | CCCn1c(=O)c2c(ncn2C)n(CCC)c1=O [1,3-Dipropyl-7-methylxanthine] | 0.502
44 | CO/N=C(\C(=O)N[C@@H]1C(=O)N2C(C(=O)O)=C(Cn3ccc(=N)n3CCO)CS[C@H]12)c1csc(N)n1 [Cefoselis Sulfate] | 0.982
45 | CC(C)[C@H](NC(=O)c1ccc2ccccc2n1)C(=O)N[C@@H](CC(=O)O)C(=O)COc1c(F)cccc1F | 24.8
46 | C[C@H](NC(=O)C(=O)Nc1ccccc1C(C)(C)C)C(=O)N[C@@H](CC(=O)O)C(=O)COc1c(F)c(F)cc(F)c1F [Emricasan] | 10.3
47 | CC(C)C[C@H](NC(=O)[C@@H](NC(=O)c1cccc(-c2ccccc2)n1)[C@@H](C)O)B(O)O | < -6.7
48 | NC[C@@H]1O[C@H](c2ccccc2)Cc2c1ccc(O)c2O | -0.675
49 | NC(N)=NC(N)=Nc1ccccc1 [1-Phenylbiguanide] | 0.289
50 | C[C@]12CC[C@H](O)CC1=CC[C@@H]1[C@@H]2CC[C@]2(C)C(n3cnc4ccccc43)=CC[C@@H]12 [Galeterone] | 16.8
51 | CC[C@H](/C=C/[C@@H](C)[C@H]1CC[C@H]2[C@@H]3CC=C4C[C@@H](O)CC[C@]4(C)[C@H]3CC[C@]12C)C(C)C [Stigmasterol] | -1.84
52 | CC(=O)[C@H]1CC[C@H]2[C@@H]3CC=C4C[C@@H](O)CC[C@]4(C)[C@H]3CC[C@]12C [Pregnenolone] | -3.89

Row | Compound | MBP+ mature oligodendrocyte number
53 | CC(C)C[C@H](NP(=O)(O)O[C@H]1O[C@H](C)[C@@H](O)[C@H](O)[C@@H]1O)C(=O)N[C@@H](Cc1c[nH]c2ccccc12)C(=O)O [Phosphoramidon disodium] | -0.211
54 | CN(N=O)C(=O)NC1C(O)OC(CO)C(O)C1O (stereo unspecified) [Streptozotocin (STZ)] | 0.109
55 | CN(C)C1CCN(C(=O)c2ccc(NC(=O)Nc3ccc(-c4nc(N5CCOCC5)nc(N5CCOCC5)n4)cc3)cc2)CC1 | < -6.01
56 | CC(C)(N)c1ncc(-c2ccc(OC(F)(F)F)cc2)[nH]1 | -1.43
57 | O=C(NC(NC(=S)Nc1ccc(F)c([N+](=O)[O-])c1)C(Cl)(Cl)Cl)C(c1ccccc1)c1ccccc1 (stereo unspecified) | -5.76
58 | CCN(CC)Cc1ccc(C(=O)N(CCc2ccccc2OC)[C@@H]2CCNC2)cc1 | -3.89
59 | CC(C)[N+]1(C)[C@@H]2CC[C@H]1C[C@@H](OC(=O)C(CO)c1ccccc1)C2 (stereo partly specified) [Ipratropium bromide] | -0.439
60 | CCCC(CCC)C(=O)O[C@H]1C[C@H]2CC[C@@H](C1)[N+]2(C)C [Anisotropine methyl bromide] | 32.5
61 | CCCC(CCC)C(=O)O [Divalproex Sodium] | 2.05
62 | CCCC(CCC)C(=O)O [Valproic acid sodium] | 0.147
63 | CC(C)[N+]1(C)[C@@H]2CC[C@H]1C[C@@H](OC(=O)C(CO)c1ccccc1)C2 (stereo partly specified) [Ipratropium Bromide] | 0.883
64 | CCCC(CCC)C(=O)O [Valproic acid sodium salt (Sodium valproate)] | 0.72
65 | Nc1cc(C(F)(F)F)c(-c2cc(N3CCOCC3)nc(N3CCOCC3)n2)cn1 [BKM120 (NVP-BKM120, Buparlisib)] | -4.7
66 | Clc1ccc(N2CCN(Cc3cc4ccccn4n3)CC2)cc1 | 0.61
67 | CCCCS(=N)(=O)CCC(N)C(=O)O (racemic) [DL-Buthionine-[S,R]-sulfoximine] | -0.472
68 | COc1ccc(CCN(C)CCCC(C#N)(c2ccc(OC)c(OC)c2)C(C)C)cc1OC (racemic) [(±)-Verapamil hydrochloride] | -2.6
69 | CC(C(=O)O)c1ccc(-c2ccccc2)c(F)c1 (stereo unspecified) [Flurbiprofen] | -0.0169
70 | C/C(O)=C(\C#N)C(=O)Nc1ccc(C(F)(F)F)cc1 [Teriflunomide] | 0.913
71 | CC(C)C[C@H](C(=O)O)c1cc(-c2ccc(C(F)(F)F)cc2)cc(-c2ccc(C(F)(F)F)cc2)c1 | 25.5
72 | C=CC(=O)N1CCC[C@@H](n2nc(-c3ccc(Oc4ccccc4)cc3)c3c(N)ncnc32)C1 | 0.104
73 | Cc1ccc(C(=O)N(CCCN)[C@@H](c2oc3cc(Cl)ccc3c(=O)c2Cc2ccccc2)C(C)C)cc1 | < -4.81
74 | c1ccc(CN2CCC3(CCCc4ccccc43)CC2)cc1 [L-687,384 hydrochloride] | 0.735
75 | Cc1nn(-c2ccccc2)c(C)c1C=NN1CCN(Cc2ccccc2)CC1 | 14.2 ± 1.6
76 | Cc1cccc(CN2CCN(C(c3ccccc3)c3ccc(Cl)cc3)CC2)c1 (stereo unspecified) [Meclizine 2HCl] | -4.88
